Targets include CTTN (UniProt Q14247); CYP2S1 (UniProt Q96SQ9); DDX18 (UniProt Q9NVP1); GTPBP4 (UniProt Q9BZE4); RPL7A (UniProt P62424); DDX21 (UniProt Q9NR30); PDCD11 (UniProt Q14690); DDX24 (UniProt Q9GZR7); DDX54 (UniProt Q8TDD1); DDX56 (UniProt Q9NY93); DIMT1 (UniProt Q9UNQ2); DNAJB11 (UniProt Q9UBS4); EBNA1BP2 (UniProt Q99848); PWP1 (UniProt Q13610); ECPAS (UniProt Q5VYK3); EEF1A2 (UniProt Q05639); EEF1D (UniProt P29692); EIF3B (UniProt P55884); EIF3H (UniProt O15372); EIF3M (UniProt Q7L2H7); EMC2 (UniProt Q15006); ENO3 (UniProt P13929); ESYT1 (UniProt Q9BSJ8); EXOC8 (UniProt Q8IYI6); EXOSC4 (UniProt Q9NPD3); FARSA (UniProt Q9Y285); FBL (UniProt P22087); FDXR (UniProt P22570); FLNA (UniProt P21333); GCN1 (UniProt Q92616); GNG12 (UniProt Q9UBI6); GNL2 (UniProt Q13823); GTF2F1 (UniProt P35269); H1-3 (UniProt P16402); NOP53 (UniProt Q9NZM5); RPL6 (UniProt Q02878); TOP2A (UniProt P11388); H2AC20 (UniProt Q16777); H2BC18 (UniProt Q5QNW6); H2BC5 (UniProt P58876); HADHA (UniProt P40939); TIMM50 (UniProt Q3ZCQ8); HADHB (UniProt P55084); SLC25A3 (UniProt Q00325); HIBCH (UniProt Q6NVY1); HKDC1 (UniProt Q2TB90); IDH3A (UniProt P50213); ITGB5 (UniProt P18084); HSPE1 (UniProt P61604); MCCC2 (UniProt Q9HCC0); MRPL12 (UniProt P52815); MRPL53 (UniProt Q96EL3); PNPT1 (UniProt Q8TCS8); PYCR2 (UniProt Q96C36); HSPA9 (UniProt P38646); LSM2 (UniProt Q9Y333); SF3B1 (UniProt O75533); MDH2 (UniProt P40926); IMMT (UniProt Q16891); PTGES2 (UniProt Q9H7Z7); HSPA2 (UniProt P54652); PHB2 (UniProt Q99623); KCMF1 (UniProt Q9P0J7); LBR (UniProt Q14739); TMPO (UniProt P42166); IARS1 (UniProt P41252); MCM6 (UniProt Q14566); KLC1 (UniProt Q07866); HNRNPM (UniProt P52272); NONO (UniProt Q15233); PCBP2 (UniProt Q15366); LLPH (UniProt Q9BRT6); RSL24D1 (UniProt Q9UHA3); NDUFAF4 (UniProt Q9P032); LTV1 (UniProt Q96GA3); SERBP1 (UniProt Q8NC51).

Holding throughout (conditions): DSSO, in cells

On to ACTR3, P61158, for which the cross-linked residues entry with CTTN was “K361 - K72”.

With ACTN4, O43707, in the test with CTTN, the cross-linked residues result is recorded as “K108 - K107”.

As for PGRMC1, O00264, the cross-linked residues result with CYP2S1 is reported as “K102 - K437”.

EBNA1BP2, Q99848: the figures for the cross-linked residues entry in the test with DDX18 and in the test with GTPBP4 were “K33 - K656” and “K149 - K7”, respectively.

For RSL1D1, O76021, the figures for the cross-linked residues entry with DDX18 and with RPL7A were “K109 - K571” and “K109 - K125”, respectively.

Take DDX50, Q9BQ39: the cross-linked residues result in the test with DDX21 is “K524 - K600”.

For NCL, P19338, the cross-linked residues entry is recorded as “K398 - K327” with DDX21 and “K589 - K1524” with PDCD11.

RPL18, Q07020: in the test with DDX24, the cross-linked residues result was “K49 - K772”.

Take SURF6, O75683: in the test with DDX54, the cross-linked residues result was “K317 - K848”.

PDCD11, Q14690: the cross-linked residues result in the test with DDX56 is recorded as “K122 - T91”.

Take DHX37, Q8IY37: in the test with DIMT1, the cross-linked residues result was “K131 - K253”.

Regarding SDF2, Q99470, the cross-linked residues entry in the test with DNAJB11 is listed as “K197 - K39”.

With RPL15, P61313, the cross-linked residues result with EBNA1BP2 is on record as “K83 - K149”; in the test with PWP1, “K56 - K40”.

For the substance BRIX1, Q8TDN6, the cross-linked residues entry with EBNA1BP2 is “K276 - K94”.

PSMA1, P25786: in the test with ECPAS, the cross-linked residues entry is “K243 - K1217”.

Take RPL12, P30050: the cross-linked residues result in the test with EEF1A2 was “K40 - K392”.

As for EEF1B2, P24534, the cross-linked residues result with EEF1D is “S128 - K117”.

In the case of RPS9, P46781, in the test with EIF3B, the cross-linked residues entry is listed as “K139 - K552”.

As for EIF3F, O00303, the figures for the cross-linked residues result with EIF3H and in the test with EIF3M were “K238 - K221” and “K238 - K177”, respectively.

As for EIF3H, O15372, the cross-linked residues entry with EIF3M was “K221 - K115”.

For EMC8, O43402, the cross-linked residues entry with EMC2 is “K100 - K136”.

For the substance ENO2, P09104, in the test with ENO3, the cross-linked residues entry is “K256 - K275”.

On to ESYT2, A0FGR8, for which the cross-linked residues result with ESYT1 is “K200 - K197”.

On to EXOC5, O00471, for which the cross-linked residues result in the test with EXOC8 is reported as “K132 - K60”.

On to EXOSC9, Q06265, for which, in the test with EXOSC4, the cross-linked residues entry is given as “K67 - K95”.

In the case of FARSB, Q9NSD9, the cross-linked residues entry with FARSA is given as “K53 - K117”.

As for NOP56, O00567, the cross-linked residues result with FBL is “K158 - K205”.

In the case of DLD, P09622, the cross-linked residues entry with FDXR is on record as “K430 - K287”.

For the substance FLNB, O75369, the cross-linked residues result in the test with FLNA is recorded as “K2576 - K2607”.

For the substance RPS19, P39019, the cross-linked residues entry with GCN1 is “K143 - K1556”.

GNAI3, P08754: the cross-linked residues result with GNG12 was “K92 - K4”.

RPL23, P62829: the cross-linked residues entry with GNL2 is given as “K66 - K434”; with GTPBP4, “K113 - K103”.

Regarding POLR2B, P30876, the cross-linked residues result with GTF2F1 was “K210 - K290”.

Turning to NSA2, O95478, the cross-linked residues result with GTPBP4 is recorded as “K134 - K118”.

Consider NPM1, P06748, for which the cross-linked residues entry is “K141 - K33” in the test with H1-3, “S149 - K432” with NOP53, “S139 - K237” in the test with RPL6 and “K263 - K798” with TOP2A.

On to H1-5, P16401, for which the cross-linked residues entry in the test with H2AC20 is recorded as “K78 - K125”.

With H2BC5, P58876, in the test with H2BC18, the cross-linked residues result is given as “K6 - K21”.

Take HMGA1, P17096: the cross-linked residues result in the test with H2BC5 was “K15 - K6”.

On to SLC25A6, P12236, for which the results for the cross-linked residues result in the test with HADHA and in the test with TIMM50 were “K147 - S624” and “K147 - T46”, respectively.

For HADHA, P40939, the values for the cross-linked residues result with HADHB and with SLC25A3 were “K406 - K272” and “K569 - K295”, respectively.

On to PMPCA, Q10713, for which the cross-linked residues entry with HIBCH was “K299 - K353”.

On to CPT1A, P50416, for which the cross-linked residues result with HKDC1 is listed as “K332 - K53”.

With VDAC1, P21796, in the test with HKDC1, the cross-linked residues result is on record as “K109 - K312”.

As for IDH3B, O43837, the cross-linked residues entry in the test with IDH3A was “K114 - K200”.

For ITGAV, P06756, the cross-linked residues entry with ITGB5 was “K718 - K519”.

With HSPA9, P38646, the cross-linked residues entry with HSPE1 is “K625 - K28”; in the test with MCCC2 it was “K206 - K495”; in the test with MRPL12, “K206 - K138”; in the test with MRPL53 it was “K612 - K41”; in the test with PNPT1, “K625 - K750”; with PYCR2, “K625 - K307”.

Turning to DUT, P33316, the cross-linked residues entry with HSPA9 is on record as “S101 - K625”.

As to LETM1, O95202, the cross-linked residues result with HSPA9 was “K587 - K625”.

Consider TIMM44, O43615, for which, in the test with HSPA9, the cross-linked residues entry is “S185 - K671”.

For the substance PRPF3, O43395, the cross-linked residues result in the test with LSM2 is “K294 - K88”; in the test with SF3B1, “K252 - K858”.

On to ALDH2, P05091, for which, in the test with MDH2, the cross-linked residues entry is “K378 - K239”.

Take GPD2, P43304: the figures for the cross-linked residues result in the test with IMMT and with PTGES2 were “K458 - T78” and “K510 - K225”, respectively.

ETFB, P38117: in the test with HSPA9, the cross-linked residues entry was “K238 - K625”.

As to HSPA4, P34932, the cross-linked residues entry with HSPA2 is “K272 - K57”.

For the substance CYCS, P99999, the cross-linked residues entry with IMMT is “T41 - K269”; with PHB2, “T41 - K262”.

Turning to FH, P07954, the cross-linked residues result with MDH2 is recorded as “K223 - K239”.

Take GLUD1, P00367: the cross-linked residues result with MDH2 is listed as “K191 - K239”.

PPIF, P30405: the cross-linked residues result is reported as “K182 - K40” with HSPE1 and “K190 - K239” with MDH2.

On to UBR4, Q5T4S7, for which the cross-linked residues result with KCMF1 is given as “S4031 - K300”.

Regarding LMNA, P02545, the figures for the cross-linked residues entry in the test with LBR and with TMPO were “K420 - K107” and “K97 - S354”, respectively.

For the substance PDHA1, P08559, the cross-linked residues entry with MDH2 is “K313 - K239”.

EPRS1, P07814: the cross-linked residues result with IARS1 is “K512 - K1113”.

Take MCM2, P49736: the cross-linked residues entry with MCM6 was “K863 - K733”.

For the substance ETHE1, O95571, the cross-linked residues entry with MDH2 is reported as “K66 - K239”.

Regarding PRDX3, P30048, the cross-linked residues entry with MDH2 was “K149 - K239”.

With KIF5B, P33176, the cross-linked residues result with KLC1 is “K829 - K29”.

Take PTBP1, P26599: the cross-linked residues result is “K454 - K239” in the test with HNRNPM, “K454 - K467” with NONO and “K436 - K309” in the test with PCBP2.

LMNB2, Q03252: the cross-linked residues entry in the test with LBR was “K186 - K190”.

Regarding RPL3, P39023, the results for the cross-linked residues result with LLPH and with RSL24D1 were “K362 - K24” and “K399 - K106”, respectively.

As to NDUFS3, O75489, the results for the cross-linked residues result with HSPA9 and with NDUFAF4 were “K259 - K625” and “K217 - K107”, respectively.

RPS3, P23396: the cross-linked residues result is “K62 - K45” in the test with LTV1 and “K62 - K281” with SERBP1.

The values above are taken from PMC13423814.
